Screening results (PubChem)
AGP1 TOR yeast: yeast TOR pathway AGP1-GFP modulation; AID 2066; GFP response vs DMSO, % at 10 µM; S. cerevisiae AGP1-GFP multiplex flow cytometry, 3 h; GFP as percent of DMSO wells; hit rate 0.02% among 320,000;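 active means GFP response relative to DMSO above a set limit, near screen average plus 3 SD, cut at about 150% in these data; inconclusive means fewer than 70 cells counted for the yeast strain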;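 further: median GFP channel fluorescence of the gated AGP1 strain per well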
CIT2 TOR yeast: alters CIT2-GFP fluorescence in TOR pathway yeast screen | hit rate 0.065% among 320,000 | GFP response vs DMSO, % at 10 µM | AID 2029 | S. cerevisiae CIT2-GFP strain, flow cytometry, 3 h; 100 means same as DMSO wells;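 active means GFP response relative to DMSO above a set limit, near the screen mean plus 3 SD, cut at about 150% in these data; inconclusive means Fewer than 70 cells measured for a yeast strain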;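 further: ratio of well median GFP fluorescence to mean of DMSO wells on the plate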
RPL19A-GFP yeast: modulators of TOR pathway RPL19A-GFP in S. cerevisiae; S. cerevisiae RPL19A-GFP strain, flow cytometry, 3 h; active compounds read low; percent response vs DMSO, % at 10 µM; hit rate 0.3% among 330,000;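 active means percent response vs DMSO below 50%; inconclusive means fewer than 70 events counted for the yeast strain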;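 further: median channel GFP fluorescence of the barcoded RPL19A-GFP strain; ratio of sample median GFP to plate DMSO average so 100% = DMSO; lower means less RPL19A-GFP as with rapamycin TOR inhibition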
VLA-4 inh: inhibition in a human VLA-4 binding assay. P13612. VLA-4 expressing cells, ligand binding flow cytometry. inhibition, % (about 7 µM as worked out from the volumes in the protocol). hit rate 0.2% among 330,000. AID 2557; in the data active means inhibition above about 50%
Target sequence (P13612 whole entry, looked up): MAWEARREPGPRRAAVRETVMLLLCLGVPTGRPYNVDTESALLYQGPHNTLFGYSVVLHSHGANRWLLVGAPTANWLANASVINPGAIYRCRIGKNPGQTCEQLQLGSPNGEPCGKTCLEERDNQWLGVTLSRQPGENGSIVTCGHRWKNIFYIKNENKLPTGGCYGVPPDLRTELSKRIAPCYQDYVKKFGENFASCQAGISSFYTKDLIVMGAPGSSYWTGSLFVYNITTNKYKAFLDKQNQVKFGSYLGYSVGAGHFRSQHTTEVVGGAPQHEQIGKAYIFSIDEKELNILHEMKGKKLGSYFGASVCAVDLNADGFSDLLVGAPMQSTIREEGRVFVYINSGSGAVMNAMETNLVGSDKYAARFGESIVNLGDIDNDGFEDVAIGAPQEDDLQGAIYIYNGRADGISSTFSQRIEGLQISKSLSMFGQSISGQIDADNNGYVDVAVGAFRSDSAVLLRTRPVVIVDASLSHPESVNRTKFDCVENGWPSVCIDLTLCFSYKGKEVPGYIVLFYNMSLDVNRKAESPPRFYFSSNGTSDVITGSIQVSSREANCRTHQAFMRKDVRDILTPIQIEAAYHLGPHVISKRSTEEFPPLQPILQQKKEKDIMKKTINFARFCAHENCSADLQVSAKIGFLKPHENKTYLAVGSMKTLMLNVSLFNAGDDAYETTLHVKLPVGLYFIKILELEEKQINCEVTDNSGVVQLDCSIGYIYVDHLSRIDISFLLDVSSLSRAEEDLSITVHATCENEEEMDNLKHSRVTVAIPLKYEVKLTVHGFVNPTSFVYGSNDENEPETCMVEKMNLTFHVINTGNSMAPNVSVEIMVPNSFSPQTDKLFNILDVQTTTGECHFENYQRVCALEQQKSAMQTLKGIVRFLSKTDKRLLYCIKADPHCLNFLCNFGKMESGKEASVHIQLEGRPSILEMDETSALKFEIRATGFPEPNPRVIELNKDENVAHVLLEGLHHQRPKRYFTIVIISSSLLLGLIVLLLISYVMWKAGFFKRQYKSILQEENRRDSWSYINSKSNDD
MEP2 TOR yeast: alters MEP2-GFP fluorescence in TOR pathway yeast screen. S. cerevisiae MEP2-GFP strain, flow cytometry GFP, 3 h; 100% = DMSO control level. GFP response vs DMSO, % at 10 µM. hit rate 0.51% among 330,000;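 active means GFP response versus DMSO above a set limit, roughly screen mean plus 3 SD, cut at about 180% in these data; inconclusive means fewer than 70 cells counted for a yeast strain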;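 further: median GFP fluorescence of the barcode-gated MEP2-GFP cells per well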
LAP4 TOR yeast: yeast TOR pathway LAP4-GFP modulation. S. cerevisiae LAP4-GFP multiplex, flow cytometry GFP, 3 h; median GFP as percent of DMSO wells. GFP response vs DMSO, % at 10 µM. hit rate 0.34% among 320,000;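 active means GFP response vs DMSO above a set limit, about the screen mean plus 3 SD, cut at about 150% in these data; inconclusive means under 70 cell events counted for the yeast strain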
* hit, by the source's call; [ ] = dose if it differs, or a comment. Sampled rows, rich in hits. Any-hit rate of the full collection: about 1.1%.

Results for CC1NC(=O)N(C)C2NC(=O)N(C)C(c3ccccc3)C12 (stereo not drawn) ?
AGP1 TOR yeast: inconclusive; CIT2 TOR yeast: inconclusive; RPL19A-GFP yeast: 46*[may fluoresce violet]; VLA-4 inh: 1; MEP2 TOR yeast: 363*[may fluoresce violet]; LAP4 TOR yeast: 91

How did COCCCNc1ccnc2c(Cl)cccc12 do in these assays?
CIT2 TOR yeast: inconclusive; RPL19A-GFP yeast: 60; VLA-4 inh: -6; MEP2 TOR yeast: 182*[may fluoresce violet]; LAP4 TOR yeast: 84

Results for CCOC(=O)C(CC)n1cnc2c(nnn2-c2ccccc2)c1=O (stereo not drawn) ?
AGP1 TOR yeast: 109; CIT2 TOR yeast: 103; RPL19A-GFP yeast: 102; VLA-4 inh: -6; MEP2 TOR yeast: 103; LAP4 TOR yeast: 104

How did O=C(c1ccccc1Cl)N1CCC(N2CCC(C(=O)N3CCCC3)CC2)CC1 do in these assays?
AGP1 TOR yeast: 96; CIT2 TOR yeast: 93; RPL19A-GFP yeast: 97; VLA-4 inh: 9; MEP2 TOR yeast: 98; LAP4 TOR yeast: 85

What do the screens show for `CCCCCCc1cc2cc(-c3nnc(-c4ccccc4OC)o3)c(=O)oc2cc1O`?
AGP1 TOR yeast: 71; CIT2 TOR yeast: 95; RPL19A-GFP yeast: 88; VLA-4 inh: inactive; MEP2 TOR yeast: 226*; LAP4 TOR yeast: 106

Results for CC(C)c1ccc(CCNC(=O)CSC(=S)N2CCCC2)cc1 ?
AGP1 TOR yeast: 108; CIT2 TOR yeast: 107; RPL19A-GFP yeast: 98; VLA-4 inh: 8; MEP2 TOR yeast: 100; LAP4 TOR yeast: 105

Results for CCOc1ccc(CCNC(=O)C(C)N2C(=O)CC(C)(C)Sc3ccccc32)cc1 (stereo not drawn) ?
AGP1 TOR yeast: 108; CIT2 TOR yeast: 117; RPL19A-GFP yeast: 112; VLA-4 inh: 7; MEP2 TOR yeast: 115; LAP4 TOR yeast: 104

What do the screens show for `COc1cc(OC)cc(C(=O)Nn2cnnc2)c1`?
AGP1 TOR yeast: 18; CIT2 TOR yeast: inconclusive; RPL19A-GFP yeast: 59; VLA-4 inh: -18; MEP2 TOR yeast: 642*[may fluoresce violet]; LAP4 TOR yeast: 111

How did O=C(NCC1CCCO1)C(c1ccco1)N(Cc1ccc(F)cc1)C(=O)CN1C(=O)c2ccccc2S1(=O)=O (stereo not drawn) do in these assays?
AGP1 TOR yeast: 102; CIT2 TOR yeast: 103; RPL19A-GFP yeast: 105; VLA-4 inh: 4; MEP2 TOR yeast: 105; LAP4 TOR yeast: 94

What do the screens show for `CC1CCCC(N2CCN(S(=O)(=O)c3ccccc3)CC2)C1` (stereo not drawn)?
AGP1 TOR yeast: inconclusive; CIT2 TOR yeast: inconclusive; RPL19A-GFP yeast: 52; VLA-4 inh: 3; MEP2 TOR yeast: 226*[may fluoresce violet]; LAP4 TOR yeast: 77

What do the screens show for `Cc1ccc(S(=O)(=O)CC(=O)Nc2ccccn2)cc1`?
AGP1 TOR yeast: inconclusive; CIT2 TOR yeast: inconclusive; RPL19A-GFP yeast: 28*[may fluoresce violet]; VLA-4 inh: 4; MEP2 TOR yeast: 233*[may fluoresce violet]; LAP4 TOR yeast: 84

Results for O=C(CC1N=C2c3ccccc3N=C(SCc3ccc(F)cc3)N2C1=O)NCc1ccco1 (stereo not drawn) ?
AGP1 TOR yeast: inconclusive; CIT2 TOR yeast: inconclusive; RPL19A-GFP yeast: 18*[may fluoresce violet]; VLA-4 inh: 2; MEP2 TOR yeast: 232*[may fluoresce violet]; LAP4 TOR yeast: 88

How did COc1cccc(NC(=O)CN(C)C(=O)c2ccc(-c3ccccc3Cl)o2)c1 do in these assays?
AGP1 TOR yeast: 100; CIT2 TOR yeast: 111; RPL19A-GFP yeast: 101; VLA-4 inh: 10; MEP2 TOR yeast: 104; LAP4 TOR yeast: 97

How did C=CCn1c(=N)c(C(=O)OCC)cc2c(=O)n3cccc(C)c3nc21 do in these assays?
CIT2 TOR yeast: inconclusive; RPL19A-GFP yeast: 16*[may fluoresce violet]; VLA-4 inh: 5; MEP2 TOR yeast: 244*[may fluoresce violet]; LAP4 TOR yeast: 102

Results for CCc1nn2c(=O)cc(COC(=O)c3ccc(SC)cc3OC)nc2s1 ?
AGP1 TOR yeast: 94; CIT2 TOR yeast: 91; RPL19A-GFP yeast: 92; VLA-4 inh: 5; MEP2 TOR yeast: 99; LAP4 TOR yeast: 101

How did COc1ccc(-c2sc(C(=O)c3ccc(Cl)cc3Cl)cc2CC(=O)O)cc1 do in these assays?
AGP1 TOR yeast: 82; CIT2 TOR yeast: 78; RPL19A-GFP yeast: 92; VLA-4 inh: 0; MEP2 TOR yeast: 108; LAP4 TOR yeast: 158*

What do the screens show for `N#Cc1cccc(NS(=O)(=O)c2ccc(S(=O)(=O)N3CCOCC3)cc2)c1`?
AGP1 TOR yeast: 107; CIT2 TOR yeast: 106; RPL19A-GFP yeast: 102; VLA-4 inh: 0; MEP2 TOR yeast: 100; LAP4 TOR yeast: 104

Results for Cc1cccc(N2C(=O)CC(Sc3ncn[nH]3)C2=O)c1 (stereo not drawn) ?
AGP1 TOR yeast: 93; CIT2 TOR yeast: 78; RPL19A-GFP yeast: 93; VLA-4 inh: 3; MEP2 TOR yeast: 90; LAP4 TOR yeast: 140

What do the screens show for `Cc1cc(OCc2ccc(C(=O)NN=C3CCCC3)cc2)ccc1Cl`?
AGP1 TOR yeast: 121; CIT2 TOR yeast: 95; RPL19A-GFP yeast: 97; VLA-4 inh: 9; MEP2 TOR yeast: 96; LAP4 TOR yeast: 174*

What do the screens show for `CCOC(=O)c1cc2c(=O)n3cccc(C)c3nc2n(Cc2ccco2)c1=NC(=O)c1ccccc1`?
AGP1 TOR yeast: 20; CIT2 TOR yeast: inconclusive; RPL19A-GFP yeast: 85; VLA-4 inh: -37; MEP2 TOR yeast: 604*[may fluoresce violet]; LAP4 TOR yeast: 106

What do the screens show for `COc1cccc(CNS(=O)(=O)c2cc3c(cc2Cl)NC(=O)CO3)c1`?
AGP1 TOR yeast: 102; CIT2 TOR yeast: 96; RPL19A-GFP yeast: 98; VLA-4 inh: -34; MEP2 TOR yeast: 100; LAP4 TOR yeast: 107

What do the screens show for `Cc1cccc(NC(=O)c2nc[nH]c2C(=O)N[C@H](C)c2ccccc2)c1`?
AGP1 TOR yeast: 96; CIT2 TOR yeast: 89; RPL19A-GFP yeast: 93; VLA-4 inh: 19; MEP2 TOR yeast: 94; LAP4 TOR yeast: 85

What do the screens show for `Cc1cc(C)n(C(=O)/C=C/c2cccs2)n1`?
AGP1 TOR yeast: inconclusive; CIT2 TOR yeast: inconclusive; RPL19A-GFP yeast: 54; VLA-4 inh: -6; MEP2 TOR yeast: 211*[may fluoresce violet]; LAP4 TOR yeast: 86

What do the screens show for `COc1ccc(NC(=O)Nc2ccc(O)c3ccccc23)cc1`?
AGP1 TOR yeast: 19; CIT2 TOR yeast: inconclusive; RPL19A-GFP yeast: 52; VLA-4 inh: -6; MEP2 TOR yeast: 420*[may fluoresce violet]; LAP4 TOR yeast: 98

What do the screens show for `Cc1cc(C(=O)CSc2nnc(-c3ccncc3)n2-c2ccccc2)c(C)n1C`?
AGP1 TOR yeast: inconclusive; CIT2 TOR yeast: inconclusive; RPL19A-GFP yeast: 15*[may fluoresce violet]; VLA-4 inh: 24; MEP2 TOR yeast: 283*[may fluoresce violet]; LAP4 TOR yeast: 98

Results for CCOc1ccc(CSCCNC(=S)Nc2ccc(OC)cc2)cc1 ?
AGP1 TOR yeast: inconclusive; CIT2 TOR yeast: inconclusive; RPL19A-GFP yeast: 31*[may fluoresce violet]; VLA-4 inh: -4; MEP2 TOR yeast: 193*[may fluoresce violet]; LAP4 TOR yeast: 98

Results for CCCCCCCCC(=O)N/N=C/c1ccccn1 ?
AGP1 TOR yeast: 94; CIT2 TOR yeast: 96; RPL19A-GFP yeast: 94; VLA-4 inh: -18; MEP2 TOR yeast: 90; LAP4 TOR yeast: 92
